# In PubChem BioAssay (NCATS):
# Results filed as inconclusive are left out. Activity calls are given as the source filed them. The call rests on the fitted dose curve.
# Target: Estrogen receptor (Homo sapiens) (UniProt P03372)
# Test: qHTS assay for small molecule agonists of estrogen receptor alpha signaling (AID 588514); further: nearly all actives have a fitted effect of over 70% in size;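 on activation: 0% = vehicle only and 100% = reference agonist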
# Settings: ER-alpha-UAS-bla HEK293, beta-lactamase ratio, 18 h; series mostly up to 76.8 µM; activation: at the top concentration
# Excerpt: NIH Chemical Genomics Center [NCGC]
# U.S. Environmental Protection Agency [EPA]
# National Institutes of Environmental Health Sciences [NIEHS]
# National Toxicology Program [NTP]
# Estrogen receptor alpha (ER-alpha) is an important member of nuclear hormone receptors. ER-alpha plays important role in breast cancer as well as in other women's health issues. The majority of breast cancers is estrogen receptor (ER) positive and depends on estrogen for growth. There is also growing concern for some of environmental chemicals which may contribute the increasing the incidence of breast cancer. Therefore, it is important to understand the effect of environmental chemicals in ER-alpha signaling pathway.
# NCGC Assay Protocol Summary
# Using a beta-lactamase reporter-gene under control of the ER response element, a cell-based assay [ER-alpha-UAS-bla GripTiteTM cell-Based Assay from Invitrogen] was used to measure ER-alpha signaling pathway in agonist mode. ER-alpha-UAS-bla-GripTite HEK 293 cells were used with assay medium containing 2% charcoal/dextran treated FBS, 0.1 mM NEAA and 1 mM sodium pyruvate. Cells were cultured in this assay medium overnight in the flasks before the assay. The assay was performed in clear bottom black Greiner 1536-well plates. 17-beta-estradiol was used as a positive control in the screen. Library compounds were measured for their ability to either stimulate the reporter gene activity. Compounds were screened in a titration series in 1536-well format. […] Data was normalized relative to 17-beta-estradiol control (20 nM, 100%), and DMSO only wells (basal, 0%). Concentration-response titration points for each compound were fitted to the Hill equation yielding concentrations of half-maximal stimulation (EC50) and maximal response (efficacy) values.
# qHTS protocol for ER-alpha beta-lactamase assay in agonist mode
# [Step] [Parameter] [Value] [Description]
# 1. Reagent; 6 uL; 5000 cells/well
# 2. Incubation; 37 C for 4 hrs
# 4. Controls (17-beta-estradiol); 23 nL
# - Dose response, start 1uM, 1:3 dilutions with duplicates
# - Two columns with 20 and 0.5 nM (final) concentration.
# 5. Incubation; 37 C for 18 hrs
# 6. Detection reagent; 1 uL of CCF4-dye
# 7. Incubation; RT for 2 hrs
# 8. Detection; Fluorescence; Envision plate reader or Acumen plate reader
# Estrogen receptor (Homo sapiens), sequence (P03372 whole entry, looked up): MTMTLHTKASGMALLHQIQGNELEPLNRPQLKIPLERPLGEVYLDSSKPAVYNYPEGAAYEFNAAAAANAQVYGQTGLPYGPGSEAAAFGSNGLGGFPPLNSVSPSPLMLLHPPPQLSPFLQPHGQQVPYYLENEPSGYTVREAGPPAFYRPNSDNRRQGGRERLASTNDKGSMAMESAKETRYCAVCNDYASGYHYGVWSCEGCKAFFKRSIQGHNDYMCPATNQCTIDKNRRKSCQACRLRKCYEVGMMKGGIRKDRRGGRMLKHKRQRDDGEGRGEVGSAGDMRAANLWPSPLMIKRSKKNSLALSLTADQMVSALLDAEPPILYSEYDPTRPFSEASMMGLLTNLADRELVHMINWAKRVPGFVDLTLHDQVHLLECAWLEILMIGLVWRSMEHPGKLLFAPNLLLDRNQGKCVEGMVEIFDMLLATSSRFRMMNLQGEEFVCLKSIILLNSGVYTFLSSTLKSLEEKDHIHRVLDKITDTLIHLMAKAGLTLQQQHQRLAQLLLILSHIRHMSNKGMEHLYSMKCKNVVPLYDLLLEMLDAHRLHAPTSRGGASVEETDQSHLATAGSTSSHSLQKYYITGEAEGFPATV
SMILES,activation,Potency
CC(Cl)CCl (stereo not given),-0.962% (inactive),
Nc1ccc([N+](=O)[O-])cc1[N+](=O)[O-],-4.22% (inactive),
Nc1cccc2ccccc12,-0.738% (inactive),
O=[N+]([O-])c1ccccc1CCl,0.421% (inactive),
C=CCCC#N,-0.212% (inactive),
CC(C)CON=O,1.74% (inactive),
Cc1cccc(C)c1N,2.74% (inactive),
[O-][Cl+]O,7.28% (inactive),
Nc1ccc(Cc2ccc(N)c(Cl)c2)cc1Cl,-8.67% (inactive),
ClC=CCl,-4.87% (inactive),
ClC(Br)Br,-4.51% (inactive),
O=[N+]([O-])c1c(Cl)c(Cl)c(Cl)c(Cl)c1Cl,,inactive
CCN(N=O)C(N)=O,-7.76% (inactive),
c1ccc(P(c2ccccc2)c2ccccc2)cc1,-0.387% (inactive),
Clc1ccccc1,-4.07% (inactive),
O=C(O)C(Br)CBr (stereo not given),5.28% (inactive),
C[N+](=O)[O-],-1.33% (inactive),
O=[N+]([O-])c1cc(Cl)c(Cl)c(Cl)c1,0.494% (inactive),
N#CCBr,-13.6% (inactive),
C=CCCl,5.7% (inactive),

SMILES,activation,Potency
Nc1ccc(-c2ccc(N)cc2)cc1,0.444% (inactive),
CCCN(CCC)c1c([N+](=O)[O-])cc(C(F)(F)F)cc1[N+](=O)[O-],-3.68% (inactive),
C(CCOCC1CO1)COCC1CO1 (stereo not given),-1.84% (inactive),
N#CC(Cl)(Cl)Cl,-7.54% (inactive),
CN(C)c1ccc(N(C)C)cc1,-3.32% (inactive),
C=CCBr,3.66% (inactive),
Nc1c(Br)cc([N+](=O)[O-])cc1[N+](=O)[O-],-8.71% (inactive),
CCC(Cl)[N+](=O)[O-] (stereo not given),-2.39% (inactive),
CCCCCOC(=O)c1ccccc1C(=O)OCCCCC,,inactive
Oc1cccc(Cl)c1,10.3% (inactive),
C=CC(=O)OCC(C)C,-0.844% (inactive),
Cc1cc(-c2ccc(N)c(C)c2)ccc1N,,22.4 µM (active)
Cc1ccc([N+](=O)[O-])cc1,1.45% (inactive),
C=CC#N,-6.19% (inactive),
Cc1ccccc1[N+](=O)[O-],-5.83% (inactive),
Brc1cccc(-c2ccccc2)c1,0.0987% (inactive),
CCOP(=S)(OCC)Oc1nc(Cl)c(Cl)cc1Cl,,inactive
Cl/C=C/Cl,4.13% (inactive),
C=C(Cl)CCl,1.03% (inactive),
CC(C)CC(C)N (stereo not given),0.922% (inactive),
